For seven compounds, growth results are on record in PubChem BioAssay (NCI).

Compounds without any hit were thinned out: in the full panel of roughly 83,000, 20% have a hit.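 Note: values are percent growth. 100 is the growth of untreated cells, values between 100 and 0 indicate rising inhibition; between -100 and 0 indicates cell death.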 Values without a mark were called inactive. The source made the active and inactive calls. The calls were made as follows: active = growth percent below 10; inactive = the rest.

What all share (assay): NCI-60 one-dose screen, 48 h (100 = growth as untreated, 0 = no growth, -100 = all killed)
What all share (details): 10 µM unless noted

Test [1] relates to DU-145 prostate.
The subject of test [2] is K-562 leukemia.
In test [3] the test system is MALME-3M melanoma.
The subject of test [4] is MDA-MB-231 breast.
Test [5] concerns RXF 393 renal.
In test [6] the test system is SF-268 CNS.
In test [7] the test system is SF-295 CNS.
The test system of test [8] is SF-539 CNS.
The test system of test [9] is UACC-257 melanoma.
For test [10], the system named is M14 melanoma.
Test [11] concerns HCT-15 colon.
For test [12], the system named is HT29 colon.
Test [13] relates to SNB-75 CNS.
Test [14] deals with SNB-19 CNS.
Test [15] has as its system U251 CNS.
Test [16] relates to PC-3 prostate.
Test [17] has as its system SK-MEL-5 melanoma.
The test system of test [18] is UACC-62 melanoma.
Test [19] has as its system LOX IMVI melanoma.
Test [20] relates to SK-MEL-28 melanoma.

Regarding `Cc1ccc(S(=O)(=O)Oc2ccc([N+](=O)[O-])cc2[N+](=O)[O-])cc1`, the growth was 116% in test [1]; 29% in [2]; 63.6% in test [3]; 94.3% in [4]; 111% in test [5]; 96.5% in [6]. For the same compound, the growth in test [7] is 108%; in test [8], 93.6%; in test [9], 86.2%; in test [10], -8.49% (active); in test [11], 19%; in test [12], 98.2%. Further, the growth in [13] is 98.9%; in test [14], 110%; in [15], 94.4%; in test [16] it was 83.6%; in test [17], 76.5%; in test [18], 82.5%.

Regarding `C=CC1=C(C)C2=NC1=CC1=NC(=CC3=C(C)C4=C(O)C(C(=O)O)C(=C5NC(=C2)C(C)C5CCC(=O)O)C4=N3)C(CC)=C1C` (centres undefined), the growth is 113% in test [1]; 106% in [2]; 125% in [3]; 121% in [4]; 125% in test [5]; 107% in test [6]. Moreover, the growth in test [7] is 116%; in test [8], 106%; in [9], 115%; in test [10] it was 104%; in [11] it was 105%; in test [12], 105%. Further, the growth in [13] was 94.5%; in [14], 112%; in [15], 124%; in test [16], 89.3%; in test [17], 102%; in test [18], 107%. For the same compound, the growth in test [19] was 108%.

For the compound `C=C(CN=[N+]=[N-])[C@@H]1CC[C@]2(C)[C@H](CC[C@@H]3[C@H]4[C@H]5OC(=O)[C@@]4(CCC5(C)C)CC[C@]32C)[C@@]1(C)CCC#N`, the growth in test [1] is 98.2% [100 µM]; in [2], 45.6% [100 µM]; in test [3], 90.1% [100 µM]; in test [4] it was 48.9% [100 µM]; in test [5], 108% [100 µM]; in [6] it was 92.9% [100 µM]. For the same compound, the growth is 96.7% [100 µM] in test [7]; 88% [100 µM] in test [8]; 77.2% [100 µM] in test [9]; 69.1% [100 µM] in test [10]; 87.6% [100 µM] in test [11]; 61.7% [100 µM] in test [12]. Further, the growth was 89.6% [100 µM] in [13]; 90.5% [100 µM] in test [14]; 79.6% [100 µM] in test [15]; 45.3% [100 µM] in test [16]; 41.5% [100 µM] in test [17]; 57.7% [100 µM] in [18]. Moreover, the growth in test [19] is 69.3% [100 µM].

On to `N#C/C(=C(/O)CCCO)c1nc2ccccc2c(=O)[nH]1`, for which the growth in test [1] was 102%; in test [2], 102%; in test [3] it was 90.3%; in test [4], 98.5%; in test [5], 87.5%; in [6], 112%. Also, the growth was 150% in test [7]; 97.2% in [8]; 93.9% in test [9]; 105% in test [10]; 103% in test [11]; 108% in test [12]. Moreover, the growth in [13] is 80.6%; in test [14] it was 105%; in test [15], 103%; in [16] it was 92.9%; in [17], 107%; in test [18], 96%. Also, the growth in test [19] is 98%.

For the compound `COC(=O)[C@@H](NC(=O)NC(=O)NC(=O)CI)C(C)C`, the growth was 106% in test [1]; 15.2% in [2]; -46.4% (active) in test [3]; 72.5% in [4]; 83.3% in [5]; 95.8% in test [6]. In addition, the growth in test [7] is 95.3%; in [8], 92.7%; in test [9] it was 87.1%; in test [10] it was 85.8%; in [11], 37%; in [12] it was 60.2%. Further, the growth in test [13] was 102%; in test [14], 94.5%; in test [15], 100%; in test [16], 85.5%; in [17], 85.2%; in [18], 83.1%. Further, the growth in test [19] is -77.4% (active).

With `CCc1ccc(C2=C/C(=C/c3ccccc3)C(=O)N2CCc2ccc(S(N)(=O)=O)cc2)cc1`, the growth was 115% in test [1]; 97.6% in test [2]; 94.3% in test [3]; 100% in [4]; 99.3% in test [5]; 94% in test [6]. In addition, the growth in test [7] was 101%; in test [8] it was 96.3%; in test [9] it was 106%; in test [10], 99.4%; in test [11], 108%; in test [12] it was 117%. In addition, the growth in test [13] was 66.3%; in test [14] it was 93.9%; in [15] it was 99.7%; in test [16], 99.9%; in test [17], 98.1%; in [18], 95.2%. Also, the growth in test [19] is 94.9%; in test [20], 105%.

On to `c1ccc2c(c1)CN(CCCN1CCOCC1)C2`, for which the growth is 107% in test [1]; 104% in test [2]; 99.7% in test [3]; 107% in [4]; 117% in test [5]; 103% in [6]. The growth was 97.9% in test [7]; 98.9% in test [8]; 93.9% in test [9]; 97% in test [10]; 102% in test [11]; 107% in test [12]. Also, the growth in [13] is 89.7%; in test [14] it was 96.1%; in test [15], 97.8%; in test [16], 96.4%; in [17] it was 99.1%; in [18], 96.7%. The growth in test [19] is 107%; in test [20], 105%.
